# High-throughput results (PubChem BioAssay)
# A selection: hits, their analogues and other compounds. The true share with any hit is near 10%.
# NIH3T3 tox – cytotoxic compounds in NIH 3T3 cells | AID 1345082 | NIH 3T3 viability, CellTiter-Glo ATP luminescence, 48-72 h | Potency, µM (top dose mostly 96.7 µM), without a hit: at the highest dose activity change, negative = cytotoxicity, usual class: inhibitors | actives 4.3% (n = 94,000); also: nearly all actives have a fitted effect of over 55% in size
#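 NIH 3T3 cells at 400 cells/well received 23 nL of compound by pintool and were incubated 48 or 72 h at 37 °C. Viability was read as ATP-coupled CellTiter-Glo luminescence.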
# NPR1 antag – antagonists of human natriuretic peptide receptor Npr1; P16066; HEK293 hNpr1 GloSensor cGMP, ANP-stimulated luminescence; Potency, µM (highest dose often 46.3 µM), without a hit: at the highest dose activity change, negative = inhibition, usual class: inhibitors; actives 1.6% (n = 76,000); calls by dose curve; also: nearly all actives have a fitted effect of over 60% in size
#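 HEK293 cells stably expressing human Npr1 and cGMP GloSensor pGS-40F, loaded 2 h with 2% GloSensor reagent, given compound 30 min at room temperature. Luminescence read before and 20 min after 0.1 nM hNppA.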
# HEK cytotox – cytotoxic compounds in HEK 293 cells | actives 6.6% (n = 94,000) | HEK 293 viability, ATP luminescence (CellTiter-Glo), 48-72 h | AID 1345083 | Potency, µM (titrated, usually from 115 µM), inactives show top-dose activity change, negative = cytotoxicity, actives largely listed as inhibitors; also: nearly all actives have a fitted effect of over 60% in size
#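 Cytotoxicity was scored by loss of ATP-coupled luminescence (CellTiter-Glo) in HEK 293 cells. Compound treatment ran 48 or 72 hr at 37 degree Celsius, 5% CO2, 95% humidity.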
# GPT2 inhibitor – GPT2 alanine aminotransferase inhibition | Recombinant GPT2, coupled pyruvate oxidase/HRP Amplex Red fluorescence | AID 1671188 | actives 0.25% (n = 100,000) | Potency, µM (titrated, usually from 57.7 µM), inactives show top-dose activity change, negative = inhibition, hits mostly inhibitors | Q8TD30; also: nearly all actives have a fitted effect of over 60% in size
# Target sequence (Q8TD30 whole entry, looked up): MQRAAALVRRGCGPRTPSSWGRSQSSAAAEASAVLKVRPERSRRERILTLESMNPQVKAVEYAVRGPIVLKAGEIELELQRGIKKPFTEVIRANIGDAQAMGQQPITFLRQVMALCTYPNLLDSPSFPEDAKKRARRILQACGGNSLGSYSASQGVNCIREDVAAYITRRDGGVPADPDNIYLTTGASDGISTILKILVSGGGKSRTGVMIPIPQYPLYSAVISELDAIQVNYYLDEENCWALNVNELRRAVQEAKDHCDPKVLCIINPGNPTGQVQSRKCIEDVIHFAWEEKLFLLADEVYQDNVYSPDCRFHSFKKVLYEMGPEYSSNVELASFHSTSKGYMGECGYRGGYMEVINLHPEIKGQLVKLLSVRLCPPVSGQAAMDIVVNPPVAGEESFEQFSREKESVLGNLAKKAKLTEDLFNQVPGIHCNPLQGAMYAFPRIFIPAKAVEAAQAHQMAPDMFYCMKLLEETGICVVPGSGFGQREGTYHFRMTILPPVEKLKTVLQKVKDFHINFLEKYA
#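 Fluorescence of coupled pyruvate oxidase/HRP/Amplex Red system (50uM Amplex, 30 min, dark) reports pyruvate formed by GPT2. Enzyme reaction: 10ng/uL GPT2, 2mM L-alanine, 250uM a-KG, 30 min room temperature, pH 7.5; 50uM AOA control.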
# FLuc inh – blocks purified firefly luciferase enzyme activity. Potency, µM (titrated, usually from 115 µM), actives largely listed as inhibitors. purified P. pyralis luciferase, luminescence, biochemical. AID 1347043. P08659. actives 2.5% (n = 76,000); also: nearly all actives have a fitted effect of over 65% in size
#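 Luminescence read by CCD imager after adding enzyme (10nM final) to wells holding compound, titrated in qHTS. Substrates 10uM each D-luciferin and ATP; buffer 50mM Tris acetate pH 7.5, 10mM Mg acetate, Tween-20, BSA.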
# Active calls of the source: *; i = inactive; ? = inconclusive; · = not tested or not shown; [ ] = remark or other dose. Unless noted, calls follow the shape of the dose curve; as a rule, active = well fitted curve in the direction sought with a large enough effect; inconclusive = small, poorly fitted or top-dose-only effect, or another doubt; inactive = no such curve, though single readings can be large; an effect the other way counts as inactive or inconclusive. % is scaled to controls: 0 for no effect and ±100 for the full control effect; potency is read from the fitted curve at half-maximal effect.
SMILES,NIH3T3 tox,NPR1 antag,HEK cytotox,GPT2 inhibitor,FLuc inh
Cn1ncc2c(C(=O)NCC(F)F)cc(-c3ccc(Cl)cc3)nc21,?,·,44.7µM*,i,·
CC(C)CC(=O)N1CCCCCNC(=O)[C@H]2C[C@H](C(=O)N3CCc4ccccc4C3)C[C@H]21,-25.8%,-2.8%,?,?,i
O=C(Cc1ccccn1)NC1CCN(c2ccc3nnc(C4CC4)n3n2)CC1,-25.3%,·,2.4%,·,·
CCCCCC(=O)Nc1nc2c(s1)C[C@@H]1[C@](C)(CO)[C@H](O)CC[C@@]1(C)[C@@H]2CC(=O)N[C@@H](CO)CC(C)C,79.4µM*,3.1%,?,?,i
COc1ccc(-c2ccnc(-c3nnc(C)n3CCN3CCOCC3)c2)cc1OC,100µM*,0.6%[70.6 µM],-25.4%[172 µM],i,i
CN1CCCCC(CC(=O)Nc2ccc(OC(F)(F)F)cc2)C1=O (centres undefined),0.5%,-1.5%,-17.5%,i,i
CC(C)(C)c1ccc(-c2cc(C[C@H]3CNCC[C@H]3CC(=O)NCCN3CCOCC3)no2)cc1,50.1µM*,-2.3%,39.8µM*,-1.6%,i
COCCNC(=O)c1cc(C2CC2)nc2onc(C3CCCN3)c12 (centres undefined),-11.9%,·,-10.6%,i,·
COc1ccc(C(=O)N2CCC(c3noc(COc4ccc(C)cc4)n3)CC2)cn1,?,·,?,-5.0%,·
Cc1ccc(C(CC(=O)N2CCCCC2)c2cn(C)c3ccccc23)cc1 (centres undefined),?,-17.6%,50.1µM*,-5.2%,i
Cc1nnc2ccc(N3CCC(NC(=O)Nc4ccccc4)C3)nn12 (centres undefined),-19.0%[138 µM],·,3.9%[172 µM],·,·
Cc1nc(C2CC(O)C2)cc(N2CCN(c3cnn(C)c(=O)c3)CC2)n1 (centres undefined),-0.8%,1.7%,i,2.1%,i
COc1ccccc1-c1cccc(CN2CCCC(C(=O)NCc3cccnc3)C2)c1 (centres undefined),35.5µM*,·,?,i,·
CC(C)N1CC2CCC(C1)N2Cc1cccc(-c2ccsc2)c1,?,·,?,i,·
Cc1ccncc1-c1c(C)nn2c1N(Cc1cccc(O)c1)CCC2,?,-28.1%[70.6 µM],?,-13.6%[88.5 µM],i
COc1cccc(-c2cccc(C(=O)N3CCN(C(=O)c4ccccc4C)CC3)c2)c1,?,·,?,-5.2%,·
CC(C)C[C@@H]1N[C@H](C(=O)NC2CCC2)Cc2c[nH]c3cccc1c23,50.1µM*,3.4%[70.6 µM],44.7µM*,1.3%[88.5 µM],i
CN(Cc1cccnc1)c1ccc2ncc(Nc3ccc4c(c3)OCO4)n2n1,?,-30.2%[70.6 µM],?,2.3%[88.5 µM],i
CCCCOc1ccc(C(=O)N2CCC[C@H]2c2nc(-c3ccc(C)cc3)no2)cc1,35.5µM*,-24.1%,22.4µM*,?,i
Cc1csc(NC(=O)c2nc3c(o2)CCN(Cc2ccccc2)CC3)n1,?,-30.0%[70.6 µM],56.2µM*,-24.8%[88.5 µM],?
COCCn1c2c(c(=O)n1-c1ccccc1)CCN(C(=O)Cc1ccc3c(c1)OCO3)C2,?,-0.9%[70.6 µM],-9.0%[172 µM],-12.3%[88.5 µM],i
CCN1c2cc(C(=O)Nc3ccc(F)c(Cl)c3)ccc2C(=O)N2CCCC21 (centres undefined),?,-5.3%,?,0.9%,i
OC(c1nc(Nc2ccc(Cl)cc2)n[nH]1)C1CC1 (centres undefined),?,-23.5%[70.6 µM],?,i,22.4µM*
COc1ccc(S(=O)(=O)NC2CCN(c3ccc(=O)n(C)n3)CC2)cc1,-44.7%,·,?,i,·
COc1ccccc1OCC(=O)c1ccc2c(c1)N(C(C)C(=O)NCCc1ccccc1)C(=O)CO2 (centres undefined),?,6.8%,?,i,i
